Assays:
Test in all cases: PBM binding z-score (relative to random genomic background probes); higher = stronger binding; sequences stand for … in GC…GCGATTGACAGCGTAGAATGAAGG
[1] = test system: FXR:RXRa (NR concentration 270 nM, RXRa partner concentration 90 nM)
Outline: (§1)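 Binding z-scores take random background probes as their reference. They come from custom Agilent 4×180K protein-binding microarrays incubated 1 h with ligand-free nuclear receptor dimers, with antibodies against each partner (one per run) detecting binding. Scanned fluorescence was regression-normalized.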

[2] = test system: LXRa:RXRa (NR concentration 270 nM, RXRa partner concentration 90 nM)
Outline: as §1

[3] = test system: LXRa homodimer (NR concentration 270 nM)
Outline: as §1

[4] = test system: LXRb:RXRa (NR concentration 270 nM, RXRa partner concentration 90 nM)
Outline: as §1

[5] = test system: LXRb homodimer (NR concentration 270 nM)
Outline: as §1

[6] = test system: PPARa:RXRa (NR concentration 270 nM, RXRa partner concentration 90 nM)
Outline: as §1

[7] = test system: PPARg:RXRa (NR concentration 180 nM, RXRa partner concentration 90 nM)
Outline: as §1

[8] = test system: PPARg:RXRa 270nM:90nM, anti-RXR (NR concentration 270 nM, RXRa partner concentration 90 nM)
Outline: as §1

[9] = test system: PPARg:RXRa 30nM:10nM, anti-RXR (NR concentration 30 nM, RXRa partner concentration 10 nM)
Outline: as §1

[10] = test system: PPARg:RXRa 90nM:30nM, anti-RXR (NR concentration 90 nM, RXRa partner concentration 30 nM)
Outline: as §1

[11] = test system: PPARg:RXRa DBDmut IVT, anti-RXR (DBD mutation: RXRa K156A/R161A, NR concentration 270 nM, RXRa partner concentration 90 nM)
Outline: as §1

[12] = test system: PPARg:RXRa IVT, anti-PPARg (NR concentration 270 nM, RXRa partner concentration 90 nM)
Outline: as §1

[13] = test system: PPARg DBDmut:RXRa IVT, anti-PPARg (DBD mutation: PPARg1 K132A/R137A, NR concentration 270 nM, RXRa partner concentration 90 nM)
Outline: as §1

[14] = test system: PPARg DBDmut IVT, anti-PPARg (DBD mutation: PPARg1 K132A/R137A, NR concentration 270 nM)
Outline: as §1

[15] = test system: PPARg homodimer (NR concentration 180 nM)
Outline: as §1

[16] = test system: PXR:RXRa (NR concentration 270 nM, RXRa partner concentration 90 nM)
Outline: as §1

[17] = test system: PXR homodimer (NR concentration 270 nM)
Outline: as §1

[18] = test system: RARa:RXR (NR concentration 270 nM, RXRa partner concentration 90 nM)
Outline: as §1

[19] = test system: RARa homodimer (NR concentration 270 nM)
Outline: as §1

[20] = test system: RARb:RXRa (NR concentration 270 nM, RXRa partner concentration 90 nM)
Outline: as §1

| Sequence | PBM binding z-score [1] | PBM binding z-score [2] | PBM binding z-score [3] | PBM binding z-score [4] | PBM binding z-score [5] | PBM binding z-score [6] | PBM binding z-score [7] | PBM binding z-score [8] | PBM binding z-score [9] | PBM binding z-score [10] | PBM binding z-score [11] | PBM binding z-score [12] | PBM binding z-score [13] | PBM binding z-score [14] | PBM binding z-score [15] | PBM binding z-score [16] | PBM binding z-score [17] | PBM binding z-score [18] | PBM binding z-score [19] | PBM binding z-score [20] |
| --- | --- | --- | --- | --- | --- | --- | --- | --- | --- | --- | --- | --- | --- | --- | --- | --- | --- | --- | --- | --- |
| CAAACTAGGTTAAGGTCAAAGTCGGTTTGTGCCA | 5.87 | 5.27 | 3.87 | 4.36 | 1.08 | 5.45 | 7.13 | 6.97 | 5.07 | 7.2 | 7.61 | 7.5 | 2.24 | 3.72 | 4.36 | 5.2 | 3.07 | 5.71 | 2.29 | 4.32 |
| CTACCAAGGTGAACAAGGTCGTTGAATACTATTC | 1.52 | 1.23 | 0.0934 | 1.87 | -0.659 | 2.68 | 1.19 | 1.39 | 0.333 | 0.702 | 2.52 | 2.79 | 0.336 | 0.338 | 0.802 | 2.75 | 2.05 | 2.46 | 0.109 | 2.03 |
| CCAGACAGGTGAAAGGCAACTCAGTCTGGTACGC | -0.102 | 0.0112 | -0.327 | 0.0509 | -0.597 | 1.7 | 2.49 | 3.2 | 1.12 | 2.8 | 0.767 | 1.08 | 0.0608 | -0.556 | 0.466 | -0.0216 | -0.296 | 0.0824 | 0.0834 | 0.639 |
| ACAGACAGGTGAGTGAAGGTAACTCAGCTGGACG | 0.377 | 0.0321 | -0.247 | -0.255 | -0.625 | 0.294 | 0.762 | 0.0476 | -0.138 | -0.304 | 0.432 | 0.804 | 0.0951 | 0.079 | -0.0829 | -0.379 | -0.472 | 0.0819 | -0.173 | 0.67 |
| CGAACGAGGGCCTGAGTTGATAGCAAATGCCGAT | -0.571 | -0.754 | -0.624 | -0.612 | -0.92 | -0.663 | 0.336 | -0.582 | -0.305 | -0.468 | -0.653 | -0.278 | -0.385 | -0.392 | -1.19 | -0.457 | -0.641 | -0.337 | -0.966 | -0.393 |
| ATCGAAAGGTCGAGGGGAGTATAGAGAAAGGGAA | 4.46 | 3.49 | 0.308 | 2.92 | 1.64 | 4.58 | 2.97 | 3.17 | 1.13 | 2.36 | 0.44 | 1.72 | 1.88 | 1.27 | 1.83 | 2.27 | 0.897 | 3.24 | 1.45 | 3.97 |
| CCTATTAGTTGACCATAAGGGCAACCGAAGCTCG | 1.08 | 0.988 | 0.64 | 0.736 | 0.554 | 0.977 | 0.556 | 0.931 | -0.00379 | 1.03 | 0.774 | 0.558 | 0.33 | 0.387 | 1.7 | 1 | 0.754 | 1.37 | 1.39 | 1.7 |
| CTATCAAGGTGAACAAGGTCGTTGATTACTATTC | 1.16 | 1.14 | -0.163 | 1.54 | -0.39 | 2.47 | 1.53 | 1.51 | 0.103 | 0.808 | 3.58 | 3.69 | 0.759 | 0.594 | 0.866 | 2.7 | 2.19 | 2.38 | 0.109 | 2.22 |
| CCTCGGAGGACAACAGGAGGTCTGAGCTGCCAGA | -0.506 | -0.574 | -0.845 | -1.09 | -1 | -0.764 | -0.138 | -0.868 | -1.36 | -1.17 | -0.107 | -0.71 | -1.05 | -1.49 | -0.258 | -0.738 | -0.871 | -0.635 | -0.516 | 0.983 |
| CCTCGGAGGACAGCAGGTCAGAGCTGTCCGCTTT | 0.494 | 0.589 | -0.357 | -0.0868 | -0.729 | 0.521 | -0.863 | -0.393 | -1.22 | -1.04 | -0.0532 | -0.162 | -1.57 | -1.57 | 0.113 | 0.0301 | -0.196 | 0.742 | -0.236 | 2.04 |
| GATGCAGGGTCAAGGCCAGAGTACGCGTATTGAT | 6.64 | 3.82 | -0.363 | 3.54 | -0.254 | 5.74 | 5.22 | 4.93 | 1.79 | 3.61 | 1.47 | 3.42 | -0.201 | -0.81 | 1.2 | 3.59 | 0.224 | 3.86 | 0.306 | 4.54 |
| CCTAGCAGGCCGGGGTCACTCAAGCATTTCGCTT | 4.66 | 3.63 | -0.0184 | 3.88 | -0.234 | 4.93 | 2.5 | 3.86 | 0.906 | 2.54 | 0.19 | 1.7 | -1.3 | -0.709 | 1.87 | 5.35 | 0.474 | 5.98 | 0.348 | 3.53 |
| TCATATGGGTAAATGCTAGGTGAAAGTCCGATCT | 0.03 | 0.212 | 0.0774 | 0.31 | -0.359 | 0.897 | 0.667 | 1.71 | 2.1 | 1.91 | 2.91 | 2.07 | 0.703 | 0.469 | -0.0354 | 0.217 | -0.0586 | 0.519 | -0.166 | 0.208 |
| ATCTCTAGGTAAGACTCAGTGCAGTGAAGAACGC | 0.188 | 0.383 | 0.212 | -0.0859 | 0.687 | -0.163 | -0.0807 | 0.0157 | 0.104 | -0.0649 | 1.64 | 0.686 | 0.237 | 0.958 | 0.398 | 0.339 | 0.592 | 0.223 | 0.328 | -0.152 |
